Measured values reported in the supplement of paper PMC8866396.
± gives the standard deviation of the averaged measurements.

The compounds below were run on IL-6-GFP PC-9 (assay: cell viability (CCK-8 OD) relative to DMSO control (fraction of control); higher = more viable cells). Settings: compound concentration: 10 uM; treatment time: 48 h.
In short: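 Compounds from a purchased library of 510 were each tested at a final 10 μM for 48 h on PC-9 and PC-9GR lung cancer cells plated at 3000 cells/well in 96-well plates. These cells overexpressed IL-6-GFP from a lentiviral construct. Viability came from CCK-8 absorbance, given as the optical density of each well over that of the vehicle control well, across independent replicates numbering two.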

Structure (SMILES) | cell viability
O=C(Nc1cnn2ccc(N3CCCC3c3cc(F)ccc3F)nc12)N1CCC(O)C1.O=S(=O)(O)O (configuration not stated) [Larotrectinib (LOXO-101) sulfate] | 1.14 ± 0.12
CNC1CCC(c2ccc(Cl)c(Cl)c2)c2ccccc21.Cl (configuration not stated) [Sertraline HCl] | 0.664 ± 0.35
CC(C)C(=O)OCC(=O)C12OC(C3CCCCC3)OC1CC1C3CCC4=CC(=O)C=CC4(C)C3C(O)CC12C (configuration not stated) [Ciclesonide] | 0.894 ± 0.16
CCCC(=O)OC1(C(=O)CO)CCC2C3CCC4=CC(=O)CCC4(C)C3C(O)CC21C (configuration not stated) [Hydrocortisone butyrate] | 1.08 ± 0.073
Cc1oncc1C(=O)Nc1ccc(C(F)(F)F)cc1 [Leflunomide] | 0.683 ± 0.21
COc1cc2ncnc(Nc3ccc(F)c(Cl)c3)c2cc1OCCCN1CCOCC1.Cl [Gefitinib hydrochloride] | 0.6584 ± 0.0058
Cc1ccc(=O)n(-c2ccccc2)c1 [Pirfenidone] | 1.07 ± 0.31
CCCCNC(=O)NS(=O)(=O)c1ccc(C)cc1 [Tolbutamide] | 1.2 ± 0.16
Cc1ccc(C2OC(CO)C(O)C(O)C2O)cc1Cc1ccc(-c2ccc(F)cc2)s1 (configuration not stated) [Canagliflozin] | 1.16 ± 0.15
COc1ccc(S(=O)(=O)N(C(C)=O)c2ccccc2/C=C/c2cc[n+]([O-])cc2)cc1 | 0.753 ± 0.018
C=CC(=O)Nc1cc(Nc2nccc(-c3cn(C)c4ccccc34)n2)c(OC)cc1N(C)CCN(C)C [Osimertinib (AZD9291)] | 0.372 ± 0.059
COc1ccc2cc1Oc1ccc(cc1)CC1c3c(cc4c(c3Oc3cc5c(cc3OC)CCN(C)C5C2)OCO4)CCN1C (configuration not stated) [Cepharanthine] | 0.73 ± 0.15
Cn1c(=O)cc(N2CCCC(N)C2)n(Cc2cc(F)ccc2C#N)c1=O.O=C(O)CCC(=O)O (configuration not stated) [Trelagliptin succinate] | 1.07 ± 0.15
CC(C)(O)c1ccccc1CCC(SCC1(CC(=O)O)CC1)c1cccc(/C=C/c2ccc3ccc(Cl)cc3n2)c1 (configuration not stated) [Montelukast] | 0.934 ± 0.32
CCC1(O)C(=O)OCc2c1cc1n(c2=O)Cc2cc3cc(O)ccc3nc2-1 [(S)-10-Hydroxycamptothecin] | 0.433 ± 0.032
CC(C)(C)c1nc(-c2cccc(NS(=O)(=O)c3c(F)cccc3F)c2F)c(-c2ccnc(N)n2)s1.CS(=O)(=O)O [Dabrafenib Mesylate] | 0.921 ± 0.19

Structure (SMILES) | cell viability
CC[N+](CC)(CC)CCOc1cccc(OCC[N+](CC)(CC)CC)c1OCC[N+](CC)(CC)CC.[I-].[I-].[I-] [Gallamine Triethiodide] | 1.202 ± 0.0034
COC(=O)c1cc(OC)c2c(c1-c1c(CO)cc(OC)c3c1OCO3)OCO2 [Bicyclol] | 0.934 ± 0.097
CC(=O)OC1(C(C)=O)CCC2C3C=C(Cl)C4=CC(=O)C5CC5C4(C)C3CCC21C (configuration not stated) [Cyproterone Acetate] | 1.2 ± 0.092
COc1c2occc2cc2ccc(=O)oc12 [Methoxsalen] | 0.839 ± 0.23
O=C(O)COc1nn(Cc2ccccc2)c2ccccc12 [Bendazac] | 1.14 ± 0.11
CC1CC2C3CCC4=CC(=O)C=CC4(C)C3(F)C(O)CC2(C)C1C(=O)CO (configuration not stated) [Desoximetasone] | 1.08 ± 0.093
CC1(C)C2CCC1(C)C(O)C2 (configuration not stated) [Borneol] | 0.778 ± 0.016
O=C(O)c1ccccc1Nc1cccc(C(F)(F)F)c1 [Flufenamic acid] | 1.14 ± 0.15
CCCCCOC(=O)Nc1nc(=O)n(C2OC(C)C(O)C2O)cc1F (configuration not stated) [Capecitabine] | 0.459 ± 0.015
CC(CCC(=O)[O-])C1CCC2C3C(O)CC4CC(O)CCC4(C)C3CC(O)C12C.[Na+] (configuration not stated) [Sodium cholate] | 0.997 ± 0.067
CC12CCC(=O)C=C1CCC1C2C(O)CC2(C)C1CCC2(O)C(=O)CO (configuration not stated) [Hydrocortisone] | 0.995 ± 0.24
CC1CCN(C(=O)CC#N)CC1N(C)c1ncnc2[nH]ccc12.O=C(O)CC(O)(CC(=O)O)C(=O)O (configuration not stated) | 1.26 ± 0.04
NC(=O)c1cccc2cn(-c3ccc(C4CCCNC4)cc3)nc12 (configuration not stated) [Niraparib (MK-4827)] | 0.918 ± 0.045
O=C(CCCc1ccccc1)[O][Na] [Sodium Phenylbutyrate] | 0.0369 ± 0.035
Clc1ccc(C(c2ccccc2Cl)C(Cl)Cl)cc1 (configuration not stated) [Mitotane] | 0.958 ± 0.05
Nc1c(CC(=O)[O-])cccc1C(=O)c1ccc(Br)cc1.[Na+] [Bromfenac Sodium] | 1 ± 0.14
